ALDH1A1 inh = qHTS Assay for Inhibitors of Aldehyde Dehydrogenase 1 (ALDH1A1) | Aldehyde dehydrogenase 1A1 (Homo sapiens), P00352 | Purified ALDH1A1, NADH fluorescence, propionaldehyde substrate | Potency, µM (series often up to 75.3 µM), without a hit: at the top dose activity, negative = inhibition, hits mostly inhibitors | 220,000 tested, 7.3% active; active = well fitted inhibition curve with a large enough effect, not every such curve was filed as active; inconclusive = small, poorly fitted or top-dose-only effect, or another doubt; inactive = no such curve, though single readings can be large or run the other way;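 also: potency is read from the fitted curve at half-maximal effect; plate controls were no enzyme wells and a reference inhibitor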
Sfp PPTase inh = qHTS Assay for Inhibitors of Bacillus subtilis Sfp phosphopantetheinyl transferase (PPTase); Biochemical Sfp PPTase activity, qHTS; Potency, µM, without a hit: largest response in the series, negative = inhibition, most hits filed as inhibitors; AID 1490, 2009; 4'-phosphopantetheinyl transferase ffp (Bacillus subtilis), Q9F4F7; 310,000 tested, 3.5% active;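 also: the enzyme is Sfp with the accession as filed and its product quenches rhodamine fluorescence; potency is read from the fitted curve at half-maximal effect; 0% = enzyme reaction without inhibitor and -100% = no enzyme wells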
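Fluorescence-quenching assay: 15 nM Sfp-PPTase preincubated 15 min at room temperature with compound, then 5 uM rhodamine-CoA and 12.5 uM BHQ-2-labelled YbbR peptide added. Fluorescence (ex 525/em 598 nm) read at start and after 30 min; difference gives rate.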
Lamin A splicing = qHTS Assay for Modulators of Lamin A Splicing; HeLa LMNA splicing GFP/RFP minigene ratio, 48 h; Potency, µM (top dose mostly 46.1 µM), without a hit: at the highest dose ratio change, negative = inhibition, usual class: inhibitors; 200,000 tested, 0.01% active; active = well fitted inhibition curve with a large enough effect in the signal ratio, with a control signal flat, not every such curve was filed as active; inconclusive = small, poorly fitted or top-dose-only effect, or effect the other way, or a change in a side signal; the % refers to the signal ratio; also: potency is read from the fitted curve at half-maximal effect; % is scaled to controls: 0 for no effect and ±100 for the full control effect
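S3 HeLa cells stably expressing lamin A-EGFP splicing minigene plus DsRed2, 600 cells/well, 48 h compound exposure at 37C. Laser-scanning cytometry; analysed as GFP (500-530 nm)/RFP (575-640 nm) total intensity ratio; 0.5% DMSO vehicle.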
KDM4E inh = qHTS Assay for Inhibitors of Human Jumonji Domain Containing 2E (JMJD2E); Lysine-specific demethylase 4E (Homo sapiens), B2RXH2; JMJD2E catalytic domain, FDH-coupled NADH fluorescence (FDH is formaldehyde dehydrogenase); Potency, µM (titrated, usually from 57.1 µM), without a hit: top-dose activity change, negative = inhibition, usual class: inhibitors; 230,000 tested, 1.6% active; active = well fitted inhibition curve with a large enough effect, not every such curve was filed as active; inconclusive = small, poorly fitted or top-dose-only effect, or another doubt; inactive = no such curve, though single readings can be large or run the other way;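 also: potency is read from the fitted curve at half-maximal effect; 0% = wells with enzyme and -100% = buffer wells without enzyme; nearly all actives have a fitted effect of over 50% in size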
G9a inh = qHTS Assay for Inhibitors of Histone Lysine Methyltransferase G9a | Potency, µM (highest dose often 102 µM), for inactives: at the highest dose activity, negative = inhibition, usual class: inhibitors | G9a H3K9 monomethylation, AlphaScreen, 2 h | 350,000 tested, 8.8% active; also: potency is read from the fitted curve at half-maximal effect; % is scaled to controls: 0 for no effect and ±100 for the full control effect; nearly all actives have a fitted effect of over 75% in size
Target sequence (Q96KQ7 913-1193 limits assumed): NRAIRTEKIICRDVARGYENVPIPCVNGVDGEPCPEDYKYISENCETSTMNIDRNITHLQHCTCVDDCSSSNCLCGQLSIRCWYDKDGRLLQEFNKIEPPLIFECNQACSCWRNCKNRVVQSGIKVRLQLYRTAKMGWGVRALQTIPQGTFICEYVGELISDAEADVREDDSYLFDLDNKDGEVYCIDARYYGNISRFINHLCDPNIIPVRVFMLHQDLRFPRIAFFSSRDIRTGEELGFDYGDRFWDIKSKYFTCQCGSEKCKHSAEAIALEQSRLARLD
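Enzyme 20 nM + cpd, 15 min RT; add b-H3K9 pep 500 nM / SAM 20 uM; 2 h RT; anti-H3K9me1 Ab 0.5 ug/mL + SA donor / anti-rabbit acceptor beads 20 ug/mL each, 10 min; AlphaScreen read.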
miR-21 act = qHTS Assay for Modulators of miRNAs and/orActivators of miR-21; HeLa miR-21 FLuc reporter, luciferase, 48 h; Potency, µM (titrated, usually from 38.3 µM), without a hit: top-dose activity change, positive = activation, actives largely listed as activators; 340,000 tested, under 10 active; AID 2288, 2010;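 also: % of control where 0% means no effect; miR-21 action dims this reporter so a rising signal means less miR-21 action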
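Using DMEM plus 10% FBS, HeLa miR-21-FLuc cells are incubated with test compounds (final up to about 40uM) for 48 hours; firefly luciferase signal is then imaged following reagent-mediated lysis.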
* marks the source's active call; other numbers are inactive results; ? = inconclusive; nt = no result shown; [ ] = another dose, or the depositor's remark. Shown are actives, neighbours in structure and some others; about 13% of the full set was active somewhere. Unless noted, calls follow the shape of the dose curve; as a rule, active = well fitted curve in the direction sought with a large enough effect; inconclusive = small, poorly fitted or top-dose-only effect, or another doubt; inactive = no such curve, though single readings can be large; an effect the other way counts as inactive or inconclusive.

SMILES | ALDH1A1 inh | Sfp PPTase inh | Lamin A splicing | KDM4E inh | G9a inh | miR-21 act
Brc1ccccc1-c1nnc(CSc2nnnn2-c2ccccc2)o1 | 10µM* | ? | -2.1% | -2.7% | ? | -32.7%
C=CCOc1ccc(CNc2ccc(NC(=O)CC(C)C)cc2)cc1OC | -10.4% | -5.3% | 1.8% | -1.7% | 70.8µM* | -13.9%
CCOC(=O)c1c(C)[nH]c(=S)c(C#N)c1-c1ccc(OC)cc1 | ? | ? | -1.3% | ? | ? | -14.0%
COc1ccc(Nc2ccccc2C(=O)O)cc1 | 2.7% | 5.7% | -8.5%[46 µM] | 3.8% | 5.5%[59 µM] | -28.2%
O=C(Oc1cc(-c2ccccc2)no1)c1ccc(Cl)cc1 | 10.6% | -5.1% | -2.6% | 3.9% | 79.4µM* | 1.0%
Cc1ccc(-n2c(Cc3ccccc3)n[nH]c2=S)c(C)c1 | 4.8% | 2.5% | -0.5%[46 µM] | -5.1% | ? | -3.1%
O=C(c1cc(C2CC2)on1)N1CCCC(N2CCN(c3ccc(F)cc3)CC2)C1 (stereo not drawn) | nt | 7.4% | nt | nt | -23.0% | 6.2%
Cc1noc(C)c1C(=O)N1CCCc2ccccc21 | 25.1µM* | 8.5% | 5.4% | -6.7% | -17.5%[59 µM] | -6.2%
COc1ccc(CCN(C)C(=O)C2CCN(C(=O)Nc3ccccc3)CC2)cc1OC | nt | nt | nt | nt | 19.9%[12.7 µM] | nt
CCN1/C(=C2\C(=O)N(C)C(=S)N2c2ccccc2)C=Cc2ccccc21 | nt | 89.1µM* | nt | -20.9% | -140.3%[59 µM] | 6.6%
Cc1cc(C)c(S(C)(=O)=O)c(Oc2ccc(C(C)(C)C)cc2)n1 | 15.8µM* | -3.4% | 7.5% | 0.0% | -3.3% | 4.7%
CC(C)CNS(=O)(=O)c1ccc(CCC(=O)NCc2ccco2)cc1 | 2µM* | 39.8µM* | -1.9% | -2.8% | ? | -1.5%
O=C(CNS(=O)(=O)c1ccccc1)NCc1ccco1 | nt | -18.0% | nt | nt | 79.4µM* | 1.8%
CCOC(=O)Cc1nnc(NC(=O)CSc2nnc3c4ccccc4n(C(C)C)c3n2)s1 | 28.2µM* | -15.1% | -3.6% | ? | -45.7%[12.7 µM] | -9.5%
COc1cc(/C=N/N=C(N)N)ccc1OCc1ccccc1Cl | ? | 25.1µM* | ? | -4.2% | ? | ?
COc1ccc(NCc2ccc(OC)c(OC)c2)cc1 | 28.2µM* | -2.5% | 14.1% | ? | ? | -22.5%
Cc1ccc(NC(=O)Cn2nc(-c3ccco3)ccc2=O)cc1Cl | nt | ? | nt | nt | 11.2µM* | 2.2%
Clc1ccc(OCc2nn3c(C4CCCCC4)nnc3s2)cc1 | 17.8µM* | 20µM* | -26.7% | 1.3% | 8.91µM* | -3.8%
CC(C)=CCC/C(C)=C/CO/N=C1/C[C@@H](O)[C@@H](O)[C@@H]2[C@@H]3C(=O)N(c4cccc(Oc5ccccc5)c4)C(=O)[C@H]3CC[C@@H]12 | -4.1%[13.5 µM] | ? | nt | nt | nt | nt
COc1ccc(NC(=O)CCCN2C(=O)C(c3ccccc3)Oc3cccnc32)c(OC)c1 (stereo not drawn) | nt | -0.1% | nt | nt | 10.4%[0.0925 µM] | -5.1%
Cc1cc(C(F)(F)F)c(C#N)c(SCC(=O)Nc2nc3ccccc3s2)n1 | -1.5% | 2.8% | ? | 4.2% | 4.5%[59 µM] | -0.6%
